In the supplement of paper PMC10981050:
“And” between values parts separate entries of the source, which are not always exact repeats. Equal values may be shown once. Where a name gives a salt, the structure may show the parent alone.

Key:
Test in all cases: cell viability relative to vehicle control; higher = less cytotoxic
Details in all cases: 10 µM
K562 = test system: K562
Summary of the method: (§1)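 CRISPR-edited SRSF2 P95 mutant and isogenic wild-type clones of four leukaemia lines were screened against Selleck bioactive, kinase and epigenetic probe libraries, with identity-inconsistent compounds removed. Compounds were acoustically dispensed into 384-well plates at a single 10 µM dose, with 2000 cells in 50 µL medium per well. After 48 h, supernatant was removed and CellTiter-Glo luminescence was read. Viability was expressed as percent of the on-plate DMSO vehicle control, analysed in Genedata Screener.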

MARIMO = test system: MARIMO
Summary of the method: as §1

MOLM14 = test system: MOLM14
Summary of the method: as §1

OCI-AML2 = test system: OCI-AML2
Summary of the method: as §1

Structure (SMILES)	cell viability (K562; SRSF2 genotype: SRSF2 P95H/wt)	cell viability (K562; SRSF2 genotype: SRSF2 wt/wt) [%]	cell viability (MARIMO; SRSF2 genotype: SRSF2 P95H/wt) [%]	cell viability (MARIMO; SRSF2 genotype: SRSF2 wt/wt) [%]	cell viability (MOLM14; SRSF2 genotype: SRSF2 P95H/wt) [%]	cell viability (MOLM14; SRSF2 genotype: SRSF2 wt/wt) [%]	cell viability (OCI-AML2; SRSF2 genotype: P95H/wt) [%]	cell viability (OCI-AML2; SRSF2 genotype: wt/wt) [%]
CNS(=O)(=O)CCc1ccc2[nH]cc(C3CCN(C)CC3)c2c1 [Naratriptan HCl]	104% and 100%	104	97.3	110	107	104	102	113
CN1CCC[C@H]1c1cccnc1 [nicotine ditartrate]	101% and 97.3%	97.6	105	117	99.1	101	95.6	106
Cc1cc(Cn2cnc3c2CC(C(=O)O)N(C(=O)C(c2ccccc2)c2ccccc2)C3)ccc1N(C)C (stereo not given)	100% and 97.2%	99.5	102	101	94.9	97.2	100	117
Cc1cc(C(=O)NOCCO)c(Nc2ccc(I)cc2F)n(C)c1=O	79.1% and 88%	84.6	43.3	36.3	43.5	28.7	39.4	42.9
O=C(c1cncc(Br)c1)N1CCC(N2CCCC2)CC1	103% and 100%	98.7	106	100	101	101	104	120
COc1cc(-c2oc3cc(O)cc(O)c3c(=O)c2O[C@@H]2O[C@H](CO[C@@H]3O[C@@H](C)[C@H](O)[C@@H](O)[C@H]3O)[C@@H](O)[C@H](O)[C@H]2O)ccc1O [Narcissoside]	108% and 102%	106	102	103	107	105	103	109
CCn1cc(C(=O)O)c(=O)c2cc(F)c(N3CCNCC3)cc21 [Norfloxacin (Norxacin)]	91.3% and 98.8%	90.9	88.7	95.5	90.5	91.8	97.4	91.5
O=C(O)COCCN1CCN([C@H](c2ccccc2)c2ccc(Cl)cc2)CC1 [Levocetirizine Dihydrochloride]	99% and 88.4%	101	93.2	107	92.4	99.3	91.7	103
CN1C(C(=O)Nc2ccccn2)=C(O)c2sccc2S1(=O)=O [Tenoxicam(Mobiflex)]	105% and 103%	102	107	112	98.4	106	95.5	105
CCc1cc(Nc2nccc(-c3c(-c4ccc(OC)c(C(=O)Nc5c(F)cccc5F)c4)nc4ccccn34)n2)c(OC)cc1N1CCC(N2CCN(S(C)(=O)=O)CC2)CC1	88.6% and 96.3%	97.3	106	108	105	100	93.9	98.7
O=C1C(Cl)=C(N2CCOCC2)C(=O)N1c1ccc(Cl)c(Cl)c1	97.9% and 96%	97.4	88.2	109	87	94	83.3	96.4
N#Cc1ccc2[nH]c(O)c(-c3ccc(CN4CCOCC4)cn3)c2c1	73.5% and 54.9%	78.4	81.4	97.9	71.2	93.3	98.7	123
COc1nc2ccc(Br)cc2cc1[C@@H](c1ccccc1)[C@@](O)(CCN(C)C)c1cccc2ccccc12 [Bedaquiline fumarate]	55% and 58.7%	74.9	63.9	55.5	41.6	54.7	24.1	21.3
Cc1[nH]nc2ccc(-c3cncc(OC[C@@H](N)Cc4ccccc4)c3)cc12	31.9% and 28.5%	26.3	7.82	5.76	0.2	0.05	0.26	6.55
COc1ccccc1-c1cc(Nc2cccc(CS(N)(=O)=O)c2)ncn1	90.2% and 89.9%	91.5	29.4	45.6	26.5	5.12	18.1	30
O=C(Cn1cnnn1)N[C@@H]1C(=O)N2C(C(=O)O)=C(CSc3nncs3)CS[C@H]12 [Ceftezole sodium]	108% and 99.1%	120	101	105	109	110	123	118
CCOC(=O)c1c(C)n(C)c2ccc(O)cc12 [Mecarbinate]	108% and 99.1%	99.8	97.3	104	116	112	92.2	98.1
O=C(O)c1ccc(-n2nc(-c3ccccc3O)nc2-c2ccccc2O)cc1 [Deferasirox (Exjade)]	93.5% and 95.5%	76.4	60.3	74	83.5	60	58.3	67.8

Structure (SMILES)	cell viability (K562; SRSF2 genotype: SRSF2 P95H/wt)	cell viability (K562; SRSF2 genotype: SRSF2 wt/wt) [%]	cell viability (MARIMO; SRSF2 genotype: SRSF2 P95H/wt) [%]	cell viability (MARIMO; SRSF2 genotype: SRSF2 wt/wt) [%]	cell viability (MOLM14; SRSF2 genotype: SRSF2 P95H/wt) [%]	cell viability (MOLM14; SRSF2 genotype: SRSF2 wt/wt) [%]	cell viability (OCI-AML2; SRSF2 genotype: P95H/wt) [%]	cell viability (OCI-AML2; SRSF2 genotype: wt/wt) [%]
O=C[C@H](O)[C@@H](O)[C@H](O)CO [Xylose]	95% and 93.8%	96	90.4	96.1	91.8	95.2	103	88.2
OC[C@H]1O[C@@](CO)(OC[C@@]2(OC[C@@]3(O[C@H]4O[C@H](CO)[C@@H](O)[C@H](O)[C@H]4O)O[C@H](CO)[C@@H](O)[C@@H]3O)O[C@H](CO)[C@@H](O)[C@@H]2O)[C@@H](O)[C@@H]1O [Nystose]	106% and 101%	111	100	101	106	100	106	102
COc1ccc(Oc2cc(NCCC(F)(F)F)c3ncc(-c4ccc(C(=O)NC5CC5)c(C)c4)n3n2)c(F)c1F	103% and 102%	108	67.6	77.1	58.9	42.6	71.4	72.9
Cc1onc(-c2c(F)cccc2Cl)c1C(=O)N[C@@H]1C(=O)N2[C@@H]1SC(C)(C)[C@@H]2C(=O)O [Flucloxacillin sodium]	96.6% and 89.9%	94.3	100	108	95.6	96.5	99.6	107
Cc1cn(CCN2CCN(c3ccccc3-c3cc(C#N)cc(C(=O)NCCCN4CCCC4)c3)CC2)c2ccccc12	0.16% and 0.18%	0.16	0.17	0.22	0.12	0.12	0.03	0.1
O=C(Nc1ncc([N+](=O)[O-])s1)c1ccccc1O [Tizoxanide]	82% and 82.9%	88.8	90.3	94.2	96.9	100	91.2	96.1
CC=C1C(=O)C[C@H]2[C@@H]3CCC4=CC(=O)CC[C@]4(C)[C@H]3CC[C@]12C [Guggulsterone E&Z]	76% and 84.7%	79.3	61.7	72.3	80.4	89.3	71.8	76.7
C=C(C)C1CCC2(C)CCC(=O)C(C)=C2C1 (stereo not given)	111% and 105%	112	106	100	112	110	102	101
CCOC(=O)NCCCC(=O)NCCc1ccccc1	102% and 97.9%	98.8	105	109	100	105	108	106
c1cc(-c2cnn3cc(-c4ccc(N5CCNCC5)cc4)cnc23)c2cccnc2c1	0.29% and 0.31%	0.27	0.3	0.3	0.26	0.32	0.24	0.25
C=C[C@@](C)(/C=C/c1ccc(O)cc1)CCC=C(C)C [Bakuchiol]	98.5% and 98.7%	95.3	87.8	83	87.3	90.1	83.1	81.6
O=C1CCc2cc(OCCCCc3nnnn3C3CCCCC3)ccc2N1 [Cilostazol]	97.9% and 98.4%	96.8	103	102	100	101	109	97.9
CCCCc1ccc(O)cc1O [4-Butylresorcinol]	99.6% and 85.8%	91.2	90.6	102	86.5	93.8	85.7	88.9
Cc1ncc(NC(=O)c2cccc(C(F)(F)F)c2)cc1-c1cnc(OC2CCOCC2)c(N2CCOCC2)c1	61.6% and 73.4%	71.2	41.2	40.3	48.2	40.7	30.6	39
CC(=O)Oc1ccccc1C(=O)O.CC(=O)Oc1ccccc1C(=O)O.NC(N)=O [Carbasalate Calcium]	105% and 106%	102	104	105	104	103	102	97.8
C=C(C)[C@@H]1CC[C@]2(C(=O)O)CC[C@]3(C)[C@H](CC[C@@H]4[C@@]5(C)CC[C@H](O)C(C)(C)[C@@H]5CC[C@]43C)[C@@H]12 [Betulinic acid]	72% and 77.2%	80.1	82.3	51.4	86.7	89.3	61.9	65
CC(C)C[C@H](NC(=O)[C@H]1O[C@@H]1C(=O)O)C(=O)NCCCCN=C(N)N	106% and 111%	114	99.6	104	101	104	108	115
